Bead autofluor – counter-screen for toxin protease inhibitors: compound fluorescence; fluorescence intensity (concentration not given with the values); compound autofluorescence counterscreen, microsphere flow cytometry; active compounds read high; 360,000 compounds, 3.1% hits; in the data active means fluorescence intensity above about 16000; inconclusive means no clear call, values can overlap the other calls
BoNT-A LC inh2 – BoNT A light chain protease inhibition. AID 588499. inhibition, % at 10 µM. multiplex microsphere protease substrate cleavage, flow cytometry. 360,000 compounds, 0.17% hits; further: plate controls were buffer without enzyme for full effect and enzyme alone for no effect
CCHFV vOTU inh – blocks the CCHF virus ovarian tumor domain protease; 370,000 compounds, 0.55% hits; CCHFV vOTU protease, Pep-AMC fluorescence; inhibition, % at 11.5 µM; in the data active means inhibition above about 30%; further: 0% = vehicle wells with enzyme and 100% = no enzyme wells
Anthrax LF inh2 – inhibitors of Bacillus anthracis lethal factor protease | P15917 | multiplex microsphere protease cleavage assay, LF | inhibition, % at 10 µM | 360,000 compounds, 0.12% hits; further: plate controls were buffer without enzyme for full effect and enzyme alone for no effect
Target sequence (P15917 whole entry, looked up): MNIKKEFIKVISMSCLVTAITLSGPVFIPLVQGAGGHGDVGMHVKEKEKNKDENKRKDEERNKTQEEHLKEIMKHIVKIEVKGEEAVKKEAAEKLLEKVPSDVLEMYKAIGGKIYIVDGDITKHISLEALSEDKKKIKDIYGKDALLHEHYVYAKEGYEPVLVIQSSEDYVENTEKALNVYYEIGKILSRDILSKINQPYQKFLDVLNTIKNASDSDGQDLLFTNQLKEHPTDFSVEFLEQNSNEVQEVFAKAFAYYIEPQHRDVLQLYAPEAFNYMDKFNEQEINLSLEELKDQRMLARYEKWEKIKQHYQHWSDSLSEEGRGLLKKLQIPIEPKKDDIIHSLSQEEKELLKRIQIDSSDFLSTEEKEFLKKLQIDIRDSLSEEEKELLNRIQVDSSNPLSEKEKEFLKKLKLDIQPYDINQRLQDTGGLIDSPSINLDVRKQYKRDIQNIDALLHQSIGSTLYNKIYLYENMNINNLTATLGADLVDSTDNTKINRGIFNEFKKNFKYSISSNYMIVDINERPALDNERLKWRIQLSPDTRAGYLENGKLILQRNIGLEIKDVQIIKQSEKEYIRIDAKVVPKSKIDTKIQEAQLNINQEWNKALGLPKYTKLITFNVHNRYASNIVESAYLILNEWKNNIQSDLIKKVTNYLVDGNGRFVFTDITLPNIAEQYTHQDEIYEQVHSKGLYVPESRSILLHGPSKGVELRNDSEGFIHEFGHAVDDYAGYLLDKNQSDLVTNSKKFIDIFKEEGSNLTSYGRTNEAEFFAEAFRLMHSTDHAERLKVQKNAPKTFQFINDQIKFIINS
BoNT-F LC inh – blocks Botulinum neurotoxin F light chain protease; inhibition, % at 10 µM; 360,000 compounds, 0.22% hits; Multiplex microsphere protease cleavage assay, flow cytometry; in the data active means inhibition above about 35%, passing the limit was not always enough; inconclusive means no clear call, values can overlap the other calls; further: plate controls were buffer without enzyme for full effect and enzyme alone for no effect
3CLpro inhibitor – SARS-CoV 3CLpro protease inhibition | 290,000 compounds, 0.14% hits | inhibition, % at 6 µM | recombinant SARS-CoV 3CLpro, quenched FRET peptide cleavage; in the data active means inhibition above about 12%
The depositor's hits bear a star; u = inconclusive; x = no result shown; ! = repeats disagree. Compounds with a hit are over-represented: about 3.9% of the library has one in this group of screens. Unless noted, no stated cut-off is given here; in the data, active means inhibition above about 30%; inconclusive means no clear call, values can overlap the other calls; inactive means below that.

SMILES | Bead autofluor | BoNT-A LC inh2 | CCHFV vOTU inh | Anthrax LF inh2 | BoNT-F LC inh | 3CLpro inhibitor
COc1cc(C(=O)Nc2ccc(Br)cc2C(=O)c2cc(OC)c(OC)c(OC)c2)cc(OC)c1OC | 24193* | -0.5 | 17.6 | -2.4 | -2.3 | 2.1
Cc1ccc(NC(=O)CN(C)C(=O)CCC(=O)N2CCOCC2)cc1 | 6052 | -6.1 | 3.8 | -0.7 | -12.0 | x
Cc1ccc(Oc2cc(-n3nc(C)cc3C)ncn2)cc1 | 22017* | u | 8.9 | -1.9 | -0.9 | -6.0
Cc1ccccc1NC(=O)/C(=C\c1cccs1)NC(=O)c1ccco1 | 23554* | -1.5 | 3.5 | -4.0 | -2.3 | 0.7
COC(=O)c1cc(F)c(-n2cncn2)c(F)c1 | 16245* | u | -7.1 | 2.2 | -3.1 | -0.8
Cn1cccc1Cc1nnc(SCC(=O)NCc2ccco2)n1-c1ccc(F)cc1 | 22151* | u | -9.6 | -5.8 | 4.3 | -0.7
CN1CC(=O)N(CC(=O)NC2CCCCC2)C1=O | 3871 | -0.6 | 2.5 | 2.0 | -8.1 | x
ONC(=Nc1ccccc1)c1ccc(Cl)cc1 | 21077* | 2.3 | -1.5 | -1.4 | 4.3 | -0.3
O=C(/C=C/Nc1ccc([N+](=O)[O-])cc1Br)c1cccc2ccccc12 | 2150 | 37.9* | -4.2 | 17.7 | -4.0 | -2.7
CC1(C(=O)NS(=O)(=O)c2cccc(OC(F)F)c2)CCN1C(=O)CC(c1ccccc1)c1ccccc1 (stereo not given) | 3448 | 0.0 | 0.7 | 2.7 | 1.9 | x
CN(Cc1cccs1)C(=O)CN1CCN(S(=O)(=O)c2ccc3c(c2)OCCCO3)CC1 | 5059 | -4.6 | -7.3 | -0.2 | -4.0 | x
COC(=O)c1cc(=O)nc2sc(-c3ccc(F)cc3)nn12 | 8601 | -1.1 | x | -0.6 | -6.4 | 3.2
Cc1ccc(CNC(=O)CCC(=O)n2ncc3cc(C)ccc32)cc1 | 4390 | 0.1 | -2.4 | -5.2 | 1.9 | -2.6
CCc1nc(N2CCCCC2)c2oc3ccccc3c2n1 | 23515* | -3.8 | 11.1 | -1.9 | -4.5 | -4.9
O=C(NCCCc1ccccc1)C1CC(=O)N(c2ccc3c(c2)OCCO3)C1 (stereo not given) | 20162* | u | 3.4 | -1.5 | 2.3 | -3.4
O=S(=O)(c1ccc(F)cc1)c1nc(-c2ccccc2F)oc1N1CCCCC1 | 20089* | u | -1.2 | -5.5 | 3.3 | 5.7
O/C(=C\c1nc2ccccc2nc1/C=C(\O)c1ccccc1)c1ccccc1 | 4056 | 66.8* | x | 30.5* | 11.5 | -0.9
Cc1nc(-c2cccnc2)sc1C(=O)Nc1cccc(C(F)(F)F)c1 | 22572* | u | 14.0 | -5.4 | -3.6 | 2.7
O=[N+]([O-])c1cccnc1C1OCCO1 | 3441 | -0.4 | 1.2 | 0.1 | -8.7 | x
CN(C)c1cccc(NC(=O)CCc2ccccc2)c1 | 7865 | 11.7 | 12.4 | 24.6 | 74.8* | 2.4
CS(=O)(=O)N(CC(=O)O)c1ccc(Oc2ccccc2)cc1 | 20680* | 0.0 | -3.6 | -4.5 | 0.3 | 6.4
CCCc1ncc(C(=O)c2ccc(OC)cc2)n1C | 24262* | -2.9 | 9.9 | -1.4 | -4.7 | -3.2
O=C(Nc1ccccc1)NC1CS(=O)(=O)CC1O (stereo not given) | 22098* | -0.5 | -1.0 | 0.8 | -2.1 | -0.5
COc1cc(CNc2ncn[nH]2)cc(Br)c1OC | 23846* | u | -6.7 | -2.5 | 0.2 | -6.0
O=S1(=O)N=C(Oc2ccccc2)c2ccccc21 | 23213* | 0.8 | -8.4 | -0.5 | -0.5 | 0.4
SMILES | Bead autofluor | BoNT-A LC inh2 | CCHFV vOTU inh | Anthrax LF inh2 | BoNT-F LC inh | 3CLpro inhibitor
Cc1cc(NC(=O)c2ccccc2Cl)ccc1NC(=O)c1ccccc1Cl | 3900 | 1.0 | -7.8 | -9.6 | -5.5 | 1.0
O=C1NC2(CCCCC2)C(=O)N1Cc1cccc(C(F)(F)F)c1 | 5287 | -0.8 | 12.3 | 0.4 | -5.3 | 3.2
COc1ccc(S(=O)(=O)N2CCN(C(=O)c3c(C)nn(-c4ccccc4)c3C)CC2)cc1 | 3441 | 0.3 | 13.6 | 1.2 | -4.6 | x
Cc1ccc(-c2nc(C3CCCN(S(=O)(=O)c4ccc(Cl)s4)C3)no2)cc1 (stereo not given) | x | x | 1.2 | x | x | x
Cc1oc2c(c1C(=O)NCc1cccnc1)C(=O)c1ccccc1C2=O | x | x | x | x | x | 4.3
CCn1c(CNC(=O)c2ccco2)nnc1SCC(=O)Nc1ccc(Br)cc1F | 20415* | 4.9 | -3.8 | -5.3 | 7.6 | 0.8
